Molecules are shown by their SMILES. Inconclusive results are not listed. The source made the active and inactive calls. Unless noted, calls follow the shape of the dose curve; as a rule, active = well fitted curve in the direction sought with a large enough effect; inconclusive = small, poorly fitted or top-dose-only effect, or another doubt; inactive = no such curve, though single readings can be large; an effect the other way counts as inactive or inconclusive.

Assay [1] is described as follows: Cytometry Cell-Based qHTS for Inhibitors of the mTORC1 Signaling Pathway in MEF cells (AID 2668). Also: potency is read from the fitted curve at half-maximal effect. The essentials:
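Read-out: phospho-rpS6 Ser235/236 immunofluorescence normalized to propidium iodide intensity, scored as % active cells against a rapamycin (7.5 nM) threshold. Cells: Tsc2-/-, p53-/- MEFs stably expressing WT Tsc2, compound-treated 24 hrs at 37 degree Celsius.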

Assay [2] is described as follows: Validation screen for inhibitors of Lassa infection (AID 463096; calls by dose curve; also: potency is read from the fitted curve at half-maximal effect).
The nature of assay [3]: Validation screen for small molecules that induce DNA re-replication in MCF 10A normal breast cells (AID 463097). Also: nearly all actives have a fitted effect of over 60% in size. Also: potency is read from the fitted curve at half-maximal effect. The essentials: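 250 MCF 10A cells/well; compound pin-transferred; 48 hr, 37 C, 5% CO2; Hoechst 40 min; imaged 405/500-530 nm. Hits = more high-intensity nuclei.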
The target in assay [4] is Ubiquitin carboxyl-terminal hydrolase 2 (Homo sapiens) (UniProt O75604). As to the kind of experiment: qHTS Validation Assay for Inhibitors of Ubiquitin-specific Protease USP2a Using CHOP2 as the Reporter (AID 463106). The gist of the method:
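Readout was coupled fluorescence (Ex 485/Em 531 nm), read 60 min after adding 25 nM final Ub-CHOP2 and 25 nM reporter substrate. Beforehand, 10 nM final USP2 core had 30 min at RT with compound in pH 8.0 buffer. Curves were fitted after normalization to NEM and flagged for artifacts using time-zero reads.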

The target in assay [5] is DNA polymerase III PolC-type (Bacillus subtilis (strain 168)) (UniProt P13267). As to the kind of experiment: qHTS Validation Assay for the Inhibitors of DNA Replication in Gram-Positive Bacteria (AID 485295).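 Also: reconstituted holoenzyme with PolC plus beta clamp SSB and primase; PicoGreen fluorescence of double-stranded DNA made on primed circular M13 template; series mostly up to about 57 µM.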 The essentials:
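PicoGreen fluorescence (ex 480–485/em 535–540 nm) reports dsDNA synthesized on ssM13Gori template with dNTPs/NTPs. Enzyme: holoenzyme rebuilt from purified PolC, beta subunit, SSB and primase. Compound preincubated before substrate addition; RT throughout.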

Assay [6] deals with Tumor susceptibility gene 101 protein (Homo sapiens) (UniProt Q99816). As to the kind of experiment: qHTS Validation Assay for Iinhibitors of HIV-1 Budding by Blocking the Interaction of PTAP/TSG101 (AID 485342; calls by dose curve). The essentials:
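FP read-out: FITC-PTAP peptide, 50 nM final, binding Tsg101 binding domain, 10 uM final; 20 min r.t.; 10 mM HEPES pH 7.5, 0.15 M NaCl, 0.01% Tween 20, 3 mM EDTA, 0.1 mM TCEP.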

Assay [7] deals with Beta-2 adrenergic receptor (Homo sapiens) (UniProt P07550). As to the kind of experiment: qHTS validation assay of beta-arrestin-biased ligands of beta2-adrenergic receptor (AID 485366). The essentials: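 Agonist activity is measured as luciferase luminescence downstream of beta-arrestin recruitment to recombinant beta2-AR in Tango cells. Exposure lasts 18 hr at 37 degrees C, and curves are categorized by r2, response size and activity.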

A short description of assay [8]: Quantitative high throughput screen for delayed death inhibitors of the malarial parasite plastid, 96 hour incubation (AID 488745). Also: nearly all actives have a fitted effect of over 70% in size. Also: potency is read from the fitted curve at half-maximal effect. The essentials: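 Luciferase-expressing P. falciparum, infected RBCs 2% Hct/0.1% parasitemia (final); 96 h cpd exposure, 37 C, 5% CO2; RPMI 1640 + 0.5% Albumax, bicarbonate, gentamycin. Readout: luminescence loss = growth inhibition.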

The nature of assay [9]: Quantitative high throughput screen for delayed death inhibitors of the malarial parasite plastid, 48 hour incubation (AID 488752). Also: nearly all actives have a fitted effect of over 65% in size. Also: potency is read from the fitted curve at half-maximal effect. The gist of the method:
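Luciferase-expressing P. falciparum in RBCs, 2% Hct, 0.1% parasitemia final; RPMI 1640 + 0.5% Albumax; 48 h, 37 C, 5% CO2; luminescence readout, signal drop = growth inhibition.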

The target of assay [10] is Thioredoxin reductase 1, cytoplasmic (Rattus norvegicus) (UniProt O89049). As to the kind of experiment: qHTS Assay for Inhibitors of Mammalian Selenoprotein Thioredoxin Reductase 1 (TrxR1) (AID 488773). Also: nearly all actives have a fitted effect of over 40% in size. Also: potency is read from the fitted curve at half-maximal effect. The conditions noted are these: Potency: inhibition. The essentials:
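Inhibition is scored from the loss of NADPH fluorescence between first and last reads of an 8-min kinetic run. Selenite (400 uM) was the substrate, added after 15 min compound preincubation at room temperature.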

In assay [11] the target is Flap endonuclease 1 (Homo sapiens) (UniProt P39748). Nature of the assay: qHTS Validation Assay for the Inhibitors of Human Flap endonuclease 1 (FEN1) (AID 488816). The essentials: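 qHTS format: compounds and 10 nM FEN1 incubated 15 min at room temperature before adding 50 nM substrate. Cleavage followed by reads at 0 and 15 min; normalized data fitted to a four-parameter Hill curve.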
Chain of Flap endonuclease 1 (Homo sapiens) (P39748 whole entry, looked up): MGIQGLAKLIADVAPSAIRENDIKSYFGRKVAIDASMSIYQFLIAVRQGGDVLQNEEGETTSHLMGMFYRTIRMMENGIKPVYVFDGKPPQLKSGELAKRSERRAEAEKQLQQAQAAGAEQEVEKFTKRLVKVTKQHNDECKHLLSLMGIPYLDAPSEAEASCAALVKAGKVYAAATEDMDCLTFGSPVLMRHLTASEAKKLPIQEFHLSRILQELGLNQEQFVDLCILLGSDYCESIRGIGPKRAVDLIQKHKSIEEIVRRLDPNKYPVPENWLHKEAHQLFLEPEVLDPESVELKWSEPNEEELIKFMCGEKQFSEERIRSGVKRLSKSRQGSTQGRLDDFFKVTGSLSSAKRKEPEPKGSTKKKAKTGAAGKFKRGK

In assay [12] the target is M-phase phosphoprotein 8 (Homo sapiens) (UniProt Q99549). Nature of the assay: qHTS Validation Assay for Inhibitors for MPP8 Chromodomain Interactions with Methylated Histone Tails (AID 488949). Also: nearly all actives have a fitted effect of over 55% in size. Also: potency is read from the fitted curve at half-maximal effect. The essentials: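 AlphaScreen read-out: streptavidin donor and nickel chelate acceptor beads (final 10 ug/mL), 30 min in the dark at RT. Complex of 50 nM MPP8 and 50 nM b-H3(1-18)K9me3 peptide had been exposed to compounds for 30 min beforehand.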
Chain of M-phase phosphoprotein 8 (Homo sapiens) (Q99549 whole entry, looked up): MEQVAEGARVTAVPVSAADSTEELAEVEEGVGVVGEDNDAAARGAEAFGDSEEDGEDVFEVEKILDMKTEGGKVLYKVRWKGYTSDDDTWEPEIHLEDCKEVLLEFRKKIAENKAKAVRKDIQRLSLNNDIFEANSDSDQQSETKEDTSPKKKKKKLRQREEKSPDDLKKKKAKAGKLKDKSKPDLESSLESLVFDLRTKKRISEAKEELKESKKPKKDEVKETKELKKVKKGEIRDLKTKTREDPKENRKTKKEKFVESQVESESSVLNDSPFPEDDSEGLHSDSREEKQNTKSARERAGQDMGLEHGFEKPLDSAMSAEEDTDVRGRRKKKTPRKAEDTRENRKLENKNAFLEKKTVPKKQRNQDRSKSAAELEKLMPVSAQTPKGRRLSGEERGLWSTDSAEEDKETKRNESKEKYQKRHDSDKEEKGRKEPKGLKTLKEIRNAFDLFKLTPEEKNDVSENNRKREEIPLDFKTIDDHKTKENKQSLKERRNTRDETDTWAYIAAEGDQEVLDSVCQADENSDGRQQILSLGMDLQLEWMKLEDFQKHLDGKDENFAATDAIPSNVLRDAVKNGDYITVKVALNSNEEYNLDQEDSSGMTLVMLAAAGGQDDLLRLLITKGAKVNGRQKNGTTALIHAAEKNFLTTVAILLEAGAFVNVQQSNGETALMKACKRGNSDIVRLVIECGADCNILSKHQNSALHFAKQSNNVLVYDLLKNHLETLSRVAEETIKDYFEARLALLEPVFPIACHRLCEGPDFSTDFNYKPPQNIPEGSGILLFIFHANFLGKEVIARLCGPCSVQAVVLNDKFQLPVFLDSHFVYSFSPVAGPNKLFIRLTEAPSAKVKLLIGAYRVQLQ

Assay [13] has as its target Chromobox protein homolog 1 (Homo sapiens) (UniProt P83916). As to the kind of experiment: qHTS Validation Assay for Inhibitors of HP1-beta Chromodomain Interactions with Methylated Histone Tails (AID 488953). Also: nearly all actives have a fitted effect of over 50% in size. Also: potency is read from the fitted curve at half-maximal effect. The gist of the method:
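AlphaScreen proximity readout: streptavidin donor and Ni-chelate acceptor beads, 10 ug/mL final, 30 min dark, RT. Complex of 50 nM HP1-beta and 50 nM b-H3(1-18)K9me3 formed 30 min, then compound-treated 30 min; PBS pH 7.4/0.01% Tween-20.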

Assay [14] deals with Methanococcus maripaludis chaperonin (MmCpn) (UniProt Q6LX38). Nature of the assay: High-Throughput Screening for Modulators of Cytosolic Chaperonin Activity: MmCpn Primary Screen (AID 488978). The gist of the method: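 ADP formation read by HTRF Transcreener, 665/590 nm emission after 320 nm excitation. Enzyme: archaeal chaperonin at 50 nM final; substrate ATP 30 uM final; 10 min, 37C, after 5 min compound preincubation at RT.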
Chain of Methanococcus maripaludis chaperonin (MmCpn) (Q6LX38 1-543): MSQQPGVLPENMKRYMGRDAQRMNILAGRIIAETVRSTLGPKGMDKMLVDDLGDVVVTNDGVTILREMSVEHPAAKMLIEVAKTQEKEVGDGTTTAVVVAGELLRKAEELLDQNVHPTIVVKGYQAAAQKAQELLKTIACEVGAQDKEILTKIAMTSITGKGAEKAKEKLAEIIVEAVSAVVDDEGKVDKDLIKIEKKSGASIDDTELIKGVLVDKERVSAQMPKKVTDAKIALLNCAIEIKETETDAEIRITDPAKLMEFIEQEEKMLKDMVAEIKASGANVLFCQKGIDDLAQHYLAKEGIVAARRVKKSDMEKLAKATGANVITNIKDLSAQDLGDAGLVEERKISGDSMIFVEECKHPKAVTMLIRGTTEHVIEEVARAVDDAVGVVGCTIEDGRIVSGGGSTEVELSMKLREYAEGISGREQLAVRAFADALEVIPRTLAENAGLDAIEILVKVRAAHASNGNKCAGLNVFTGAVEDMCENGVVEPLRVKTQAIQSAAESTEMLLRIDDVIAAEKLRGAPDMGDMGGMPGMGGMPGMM

The target in assay [15] is Transient receptor potential cation channel subfamily V member 1 (Homo sapiens) (UniProt Q8NER1). Nature of the assay: HTS Assay for Compounds that Act as Enhancers of the Vanilloid Receptor 1 (AID 488979). The gist of the method: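 Calcium influx kinetics via Fluo-8 (480/520 nm) in TRPV1-expressing cells, 2000/well cultured overnight at 35.5C. Compound-alone read 3 min (agonist phase), followed by EC20 capsaicin challenge for 2 min (enhancer phase).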
Chain of Transient receptor potential cation channel subfamily V member 1 (Homo sapiens) (Q8NER1 whole entry, looked up): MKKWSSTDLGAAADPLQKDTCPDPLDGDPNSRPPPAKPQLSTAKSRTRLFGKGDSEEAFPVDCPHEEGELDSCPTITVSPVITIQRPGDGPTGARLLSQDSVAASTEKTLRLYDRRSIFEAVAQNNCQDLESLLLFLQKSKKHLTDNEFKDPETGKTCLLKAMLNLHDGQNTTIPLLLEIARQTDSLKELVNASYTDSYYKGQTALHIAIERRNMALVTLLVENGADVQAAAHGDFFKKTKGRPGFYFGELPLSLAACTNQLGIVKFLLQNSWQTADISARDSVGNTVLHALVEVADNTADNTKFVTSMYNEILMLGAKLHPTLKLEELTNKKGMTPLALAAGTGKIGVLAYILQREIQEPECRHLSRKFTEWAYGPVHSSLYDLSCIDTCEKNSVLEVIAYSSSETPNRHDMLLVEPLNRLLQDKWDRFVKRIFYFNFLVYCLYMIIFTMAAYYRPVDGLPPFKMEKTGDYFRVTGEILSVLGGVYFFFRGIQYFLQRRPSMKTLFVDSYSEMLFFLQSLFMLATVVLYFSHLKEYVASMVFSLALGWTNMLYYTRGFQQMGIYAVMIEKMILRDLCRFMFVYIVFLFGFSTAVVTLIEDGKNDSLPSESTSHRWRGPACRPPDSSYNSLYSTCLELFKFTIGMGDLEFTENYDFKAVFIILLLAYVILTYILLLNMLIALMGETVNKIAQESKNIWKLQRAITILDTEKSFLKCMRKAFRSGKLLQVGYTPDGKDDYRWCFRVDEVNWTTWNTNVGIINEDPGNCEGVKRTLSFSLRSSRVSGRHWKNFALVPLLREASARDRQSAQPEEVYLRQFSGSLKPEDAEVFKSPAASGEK

Assay [16] has as its target Thyrotropin receptor (Homo sapiens) (UniProt P16473). Nature of the assay: qHTS Assay for Antagonists of the Thyroid Stimulating Hormone Receptor (AID 488980). Also: series mostly up to about 58 µM. The gist of the method:
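TSHR-HEK293 cells; 70 uM RO 20-1724 PDE inhibitor; compound + EC80 TSH (4 nM final); anti-cAMP cryptate antibody/cAMP-d2 in lysis buffer, 30 min RT; HTRF 665/620 nm read.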

Assay [17] has as its target D(1A) dopamine receptor (Homo sapiens) (UniProt P21728). As to the kind of experiment: HTS Assay for Allosteric Agonists of the Human D1 Dopamine Receptor: Primary Screen for Agonists (AID 488981). The gist of the method:
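Calcium flux in an inducible, force-coupled HEK293 Trex D1 line (overnight at 30 C): agonist mode is the 180 s kinetic read after compound; potentiator mode is the following 180 s read after dopamine at EC20.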

Assay [18] in a line: qHTS Validation Assay to Find Inhibitors of Chronic Active B-Cell Receptor Signaling (AID 485345; active = well fitted curve in the direction sought with a large enough effect in the main read-out, with a control signal flat, not every such curve was filed as active). The gist of the method: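 Read-out: ratio of filter-corrected green (IkappaBalpha fusion) to red (native) luciferase signal in doxycycline-induced TMD8 cells after 4 h at 37C. Titration spanned 46 uM–3 nM; Data were normalised to basal cells and 10 uM MG-132 wells.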
Assay [19] concerns the target Thioredoxin reductase 1, cytoplasmic (Rattus norvegicus) (UniProt O89049). Nature of the assay: qHTS Assay for Substrates of Mammalian Selenoprotein Thioredoxin Reductase 1 (TrxR1) (AID 488772).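 Also: series mostly up to about 57 µM; a drop in NADPH fluorescence below the no-compound background marks a TrxR1 substrate.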 The gist of the method: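 In this dual-purpose format, potential substrates are identified from the first fluorescence read after selenite addition, not from the 8-minute delta. Rat enzyme is preincubated with NADPH and then with compound at ~22 deg C.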

The target of assay [20] is ATP-dependent 6-phosphofructokinase (Trypanosoma brucei brucei) (UniProt O15648). Nature of the assay: qHTS Validation Assay to Find Inhibitors of T. brucei phosphofructokinase (AID 485368). The gist of the method: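 Inhibition derived from concentration-response curves of luminescence, ranked by r2, response size and curve class; the underlying reaction used 1.25 nM PFK, 0.1 mM ATP and 0.5 mM F6P, 45 min, room temperature.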

Chain of DNA polymerase III PolC-type (Bacillus subtilis (strain 168)) (P13267 whole entry, looked up): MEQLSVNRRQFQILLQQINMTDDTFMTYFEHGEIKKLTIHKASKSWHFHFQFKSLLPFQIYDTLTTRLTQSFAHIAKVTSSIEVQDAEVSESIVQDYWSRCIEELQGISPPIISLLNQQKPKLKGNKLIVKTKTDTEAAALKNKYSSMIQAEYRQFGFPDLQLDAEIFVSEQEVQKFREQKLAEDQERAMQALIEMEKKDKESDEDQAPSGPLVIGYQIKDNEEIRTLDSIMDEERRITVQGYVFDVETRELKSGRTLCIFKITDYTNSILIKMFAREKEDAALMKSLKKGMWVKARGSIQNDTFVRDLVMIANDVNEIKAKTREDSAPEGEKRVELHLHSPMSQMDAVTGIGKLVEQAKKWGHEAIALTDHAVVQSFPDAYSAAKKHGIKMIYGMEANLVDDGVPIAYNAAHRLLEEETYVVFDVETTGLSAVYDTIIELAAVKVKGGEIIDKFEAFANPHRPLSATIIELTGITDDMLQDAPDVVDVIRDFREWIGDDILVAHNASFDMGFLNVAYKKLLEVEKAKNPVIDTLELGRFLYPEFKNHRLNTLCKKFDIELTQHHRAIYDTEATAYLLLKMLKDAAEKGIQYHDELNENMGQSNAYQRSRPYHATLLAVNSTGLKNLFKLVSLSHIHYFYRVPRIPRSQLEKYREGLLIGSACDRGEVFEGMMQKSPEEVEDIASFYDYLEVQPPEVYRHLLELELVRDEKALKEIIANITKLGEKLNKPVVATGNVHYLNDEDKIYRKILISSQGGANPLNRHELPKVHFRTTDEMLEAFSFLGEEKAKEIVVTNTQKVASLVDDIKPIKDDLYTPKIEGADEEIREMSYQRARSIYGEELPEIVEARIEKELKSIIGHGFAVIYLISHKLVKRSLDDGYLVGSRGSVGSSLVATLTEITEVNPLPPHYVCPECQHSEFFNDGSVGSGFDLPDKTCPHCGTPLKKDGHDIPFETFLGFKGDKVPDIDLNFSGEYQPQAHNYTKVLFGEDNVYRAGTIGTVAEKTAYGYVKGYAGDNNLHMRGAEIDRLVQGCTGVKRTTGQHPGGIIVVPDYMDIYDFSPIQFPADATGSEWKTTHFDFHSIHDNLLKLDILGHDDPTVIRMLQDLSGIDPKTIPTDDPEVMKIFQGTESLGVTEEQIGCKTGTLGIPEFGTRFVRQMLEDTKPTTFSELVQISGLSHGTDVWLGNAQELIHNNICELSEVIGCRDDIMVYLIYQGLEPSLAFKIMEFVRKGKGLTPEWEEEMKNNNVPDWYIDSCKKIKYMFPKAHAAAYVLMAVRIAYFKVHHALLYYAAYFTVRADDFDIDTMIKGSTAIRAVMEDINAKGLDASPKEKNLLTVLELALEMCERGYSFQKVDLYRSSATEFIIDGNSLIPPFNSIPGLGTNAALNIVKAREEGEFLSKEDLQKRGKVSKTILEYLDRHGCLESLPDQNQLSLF
Chain of D(1A) dopamine receptor (Homo sapiens) (P21728 whole entry, looked up): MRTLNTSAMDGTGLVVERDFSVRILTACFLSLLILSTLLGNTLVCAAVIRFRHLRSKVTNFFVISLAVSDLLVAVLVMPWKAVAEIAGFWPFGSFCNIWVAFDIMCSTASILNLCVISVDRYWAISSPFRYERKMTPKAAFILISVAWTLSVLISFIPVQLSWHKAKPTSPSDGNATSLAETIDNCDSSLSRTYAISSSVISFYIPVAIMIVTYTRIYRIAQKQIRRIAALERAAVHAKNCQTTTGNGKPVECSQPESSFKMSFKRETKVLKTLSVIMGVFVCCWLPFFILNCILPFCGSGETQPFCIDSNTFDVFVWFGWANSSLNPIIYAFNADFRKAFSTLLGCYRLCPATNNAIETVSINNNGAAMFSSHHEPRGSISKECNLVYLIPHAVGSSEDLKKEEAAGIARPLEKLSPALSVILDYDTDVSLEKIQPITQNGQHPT
Chain of Chromobox protein homolog 1 (Homo sapiens) (P83916 whole entry, looked up): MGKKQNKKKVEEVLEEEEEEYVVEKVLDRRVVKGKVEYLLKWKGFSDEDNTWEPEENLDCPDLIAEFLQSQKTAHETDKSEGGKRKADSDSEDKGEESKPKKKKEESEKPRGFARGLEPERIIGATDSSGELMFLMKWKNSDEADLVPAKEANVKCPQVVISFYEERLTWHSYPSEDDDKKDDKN

As for `CC(C)(C)c1cc(C=C(C#N)C#N)cc(C(C)(C)C)c1O`, the Potency in assay [1] was 4.14 µM (active); in assay [2] it was 2.51 µM (active); in assay [3], 0.158 µM (active); in assay [8], 1.85 µM (active); in assay [9], 1.47 µM (active); in assay [10], 16.8 µM (active). In addition, the results for the Potency in assay [12] and in assay [13] were 10 µM (active) and 7.94 µM (active), respectively. The Potency entry in assay [4], in [5], in assay [11] and in assay [17] was “inactive” each time. Also, the compound was classed as inactive in [6], in assay [7], in [14], in [15] and in assay [16].
With `O=S1(=O)N(CCN2CC=C(c3c[nH]c4cc(F)ccc34)CC2)c2cccc3c2N1CCC3`, the Potency entry in [1], in assay [2], in [4], in assay [5], in assay [18] and in assay [10] was “inactive” throughout. For the same compound, the Potency result in [17] was “inactive”. Besides, the Potency is 14.1 µM (active) in [3], 0.465 µM (active) in [8], 1.47 µM (active) in assay [9] and 39.8 µM (active) in [13]. Besides, the call in assay [6], in assay [7], in [19], in assay [14], in [15] and in [16] was inactive.
As to `CC(C)(O)[C@@H]1C2OC(=O)[C@@H]1[C@]1(O)C[C@H]3O[C@]34C(=O)O[C@H]2[C@]14C` (tested in a mixture with another compound), the Potency entry in assay [1], in assay [4], in assay [5], in assay [18], in assay [20] and in [10] was “inactive” throughout. The Potency result in assay [11] and in [12] was “inactive” throughout. Further, the call in assay [6], in [7], in assay [19] and in assay [14] was inactive.
Regarding `O=[N+]([O-])c1cc(O)c(O)c([N+](=O)[O-])c1`, the Potency result in [1], in assay [3], in assay [4], in assay [5], in assay [18] and in [8] was “inactive” each time. The Potency result in [9], in assay [10], in assay [11], in [12], in assay [13] and in [17] was “inactive” each time. Besides, the outcome in assay [6], in assay [7], in assay [19], in assay [14], in [15] and in assay [16] was inactive.
Regarding `C=CCN(C1=NCCN1)c1c(Cl)cccc1Cl`, the Potency result in assay [1], in [4], in assay [5], in assay [18], in assay [20] and in assay [10] was “inactive” each time. The Potency entry in assay [11], in [12], in [13] and in [17] was “inactive” throughout. In addition, the call in [6], in [7], in assay [19] and in assay [14] was inactive.
As for `CCCC[N+]1(C)C2CC(OC(=O)[C@H](CO)c3ccccc3)CC1C1OC12` (stereo not given in full), the Potency result in assay [1], in [4], in assay [5], in [18], in assay [10] and in assay [11] was “inactive” each time. The Potency result in assay [12] and in assay [13] was “inactive” each time. The compound was classed as inactive in assay [6], in assay [7], in assay [19] and in assay [14].

The values are drawn from PubChem BioAssay (NCATS).
